Screens (PubChem BioAssay)
Rows were chosen to be rich in hits. Some 12% of all compounds tested hit in one or more screens of this group.
SARS PLpro yeast = blocks SARS-CoV papain-like protease in a yeast assay. 0.19% of 330,000 active. S. cerevisiae expressing SARS-CoV PLpro, growth rescue. AID 485353. Potency, µM (top dose mostly 32.9 µM), for the others: top-dose activity, positive = growth rescue, hits mostly activators; also: potency is read from the fitted curve at half-maximal effect; 0% is about no effect; nearly all actives have a fitted effect of over 55% in size
CHX counter = counter-screen for Shiga toxin inhibitors: cycloheximide protein synthesis inhibition; max response, %; 12% of 300,000 active; AID 2314; cell reporter, cycloheximide protein synthesis inhibition counterscreen; in the data active = max response mostly above about 13%, no sharp cut-off; inactive = mostly below about 14%; also: read at 38.3 µM for the half of the compounds with a filed dose; 0% is about no effect
Shiga inhibitor = Shiga toxin inhibition; Vero cells, Shiga toxin protein synthesis inhibition reporter; inhibition, % at 38.7 µM; 9.2% of 290,000 active; AID 2315; in the data active = inhibition mostly above about 28%, no sharp cut-off; inactive = mostly below about 43%; also: 0% is about no effect
NS1 function inh = blocks influenza NS1 protein function; AID 2326; 0.4% of 270,000 active; Potency, µM (top dose mostly 46.1 µM), for the others: top-dose activity, positive = more growth; also: potency is read from the fitted curve at half-maximal effect; actives are rising curves; nearly all actives have a fitted effect of over 50% in size
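S. cerevisiae expressing influenza A NS1, grown in glucose, washed, then diluted 1:100 into pH 6.0 -URA galactose medium with 23 nl compound. Growth recovery read as OD600; NS1-free strain serves as control.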
Starred values were filed as active, the others as inactive; ? = inconclusive; nt = not tested or not shown; + = active, no number. Unless noted, calls follow the shape of the full dose curve.

SMILES | SARS PLpro yeast | CHX counter | Shiga inhibitor | NS1 function inh
COc1cc(C=C(c2nc3ccccc3s2)c2nc3ccccc3s2)cc(OC)c1O | -54% | 17* | 58 | 9%
O=C(CSc1nncs1)NCc1ccc(F)cc1 | -2% | 3 | 13 | -8%
O=C(Nc1ccc(F)c(Cl)c1)N1CCCC1 | -8% | -3 | -2 | 0%
CCOC(=O)c1ccc(N2C(=O)c3cccc4c(C(=O)O)ccc(c34)C2=O)cc1 | 0% | 1 | nt | 5%
O=C(C1CC1)N1CCc2cc(Br)cc(S(=O)(=O)NCc3ccco3)c21 | 6% | 28* | 53* | -10%
FC(F)(F)c1ccccc1/C=N/Nc1ccccn1 | -1% | 25* | 59* | nt
O=C(Cc1ccc(Cl)cc1)NNC(=S)NC(=O)c1cccnc1 | 2% | -3 | 10 | 9%
O=C(NCCc1c[nH]c2ccccc12)c1ccccc1O | nt | 38* | 29* | nt
Cc1ccc(S(=O)(=O)Nc2nc(C)c(C(=O)NN)s2)cc1 | 0% | 20* | 54* | 16%
Cc1nc(C)c(C(=O)Nc2ccc(Oc3ccccc3)cc2)o1 | -14% | 26* | 25* | -3%
CC(C)C[C@H]1CN=C(N(C)C)N1CC1CCCC1 | -4% | nt | nt | nt
O=C(c1cc2cc(Cl)ccc2[nH]1)N1CCC2(CC1)OCCO2 | ? | 28* | 30* | -17%
C=CCNC(=O)c1ccc(-c2ccc([N+](=O)[O-])cc2)o1 | 8% | 19* | + | -24%
S=C(NCc1ccco1)Nc1ccccc1Cl | 0% | 20* | 33 | 0%
O=[N+]([O-])c1cc(/C=N/NC(=S)Nc2ccccc2Cl)ccc1Cl | 13% | 10 | 21 | nt
CCC(=O)OCC(=O)Nc1ccc2c(c1)OCO2 | 0% | 9 | 29 | 9%
COc1ccc(/C=N/Nc2nc(=O)[nH]nc2C)cc1OC | -2% | 33* | 66* | 3%
CC(C)(C)c1ccc(SCCc2ccccn2)cc1 | 0% | 40* | 89* | -8%
CC(OC(=O)c1ccccc1C(=O)N(C)Cc1ccccc1)C(=O)NC1(C#N)CCCCC1 (configuration not stated) | 1% | nt | nt | nt
COC(=O)c1cc(-c2ccc(OC)cc2)on1 | -5% | -3 | 12 | -49%
COc1ccc(C(=O)c2oc3ccc(OC)cc3c2NC(C)=O)cc1 | 11% | 0 | -4 | nt
CC(Sc1ncn[nH]1)C(=O)Nc1ccc(Cl)cn1 (configuration not stated) | -1% | nt | nt | nt
CCOC(=O)c1c(C)[nH]c(C(=O)COC(=O)CSC)c1C | 3% | -2 | 2 | -45%
COc1ccccc1NC(=O)C(=O)N1CCCC1 | -2% | 19* | 60* | nt
Cn1c(N)c(C(=O)COC(=O)c2cncc(Br)c2)c(=O)n(C)c1=O | -2% | 3 | 4 | nt
SMILES | SARS PLpro yeast | CHX counter | Shiga inhibitor | NS1 function inh
COc1ccc(C(=O)Nc2cccc(C(C)=O)c2)cc1OC | -1% | 30* | 45 | -11%
O=C(NCc1cccc(F)c1)C1CCC(=O)N(CCc2cccc(F)c2)C1 (configuration not stated) | -6% | 20* | 13 | -8%
Cc1ccnc(SCC(=O)c2ccc(Br)cc2)c1C#N | -5% | 84* | 96* | 1%
O=C(c1ccccc1)c1c[nH]c2ccccc12 | -6% | 35* | 64* | -38%
COc1ccc(OC)c(/C=N/N=C2\SCC(=O)N2Cc2ccco2)c1 | -2% | 18* | 2 | 6%
COc1cccc(Nc2nnc(SCC3CCCCO3)s2)c1 (configuration not stated) | -7% | 53* | 53* | nt
